33 compounds from ChEMBL document CHEMBL3433997, “St. Jude Leishmania screening dataset” (2016) can be followed below.

Holding throughout (format): functional
Assay [1] concerns the target Solute carrier family 2, facilitated glucose transporter member 1 (Homo sapiens) (UniProt P11166). The experiment in a line: ST_JUDE_LEISH: Cytotoxicity at 2uM final concentration against transgenic Leishmania Mexicana promastigotes LmGLUT1 that are glucose transport deficient and complemented with the human glucose transporter GLUT1. Activity is measured by DNA content using SYBR green in vitro.

Assay [2] addresses Hexose transporter 1 (Plasmodium falciparum) (UniProt O97467). The experiment in a line: ST_JUDE_LEISH: Cytotoxicity at 2uM final concentration against transgenic Leishmania Mexicana promastigotes LmPfHT that are glucose transport deficient and complemented with the Plasmodium falciparum hexose transporter. Activity is measured by DNA content using SYBR green in vitro.
Assay [3] addresses Glucose transporter (Leishmania mexicana) (UniProt O61059). Description: ST_JUDE_LEISH: Cytotoxicity at 2uM final concentration against transgenic Leishmania Mexicana promastigotes LmGT2 that are glucose transport deficient and complemented with the L. Mexicana glucose transporter 2. Activity is measured by DNA content using SYBR green in vitro.

As usually defined, the inhibition is the drop in the measured response relative to a control, in per cent.

Chain of Solute carrier family 2, facilitated glucose transporter member 1 (Homo sapiens) (P11166 whole entry): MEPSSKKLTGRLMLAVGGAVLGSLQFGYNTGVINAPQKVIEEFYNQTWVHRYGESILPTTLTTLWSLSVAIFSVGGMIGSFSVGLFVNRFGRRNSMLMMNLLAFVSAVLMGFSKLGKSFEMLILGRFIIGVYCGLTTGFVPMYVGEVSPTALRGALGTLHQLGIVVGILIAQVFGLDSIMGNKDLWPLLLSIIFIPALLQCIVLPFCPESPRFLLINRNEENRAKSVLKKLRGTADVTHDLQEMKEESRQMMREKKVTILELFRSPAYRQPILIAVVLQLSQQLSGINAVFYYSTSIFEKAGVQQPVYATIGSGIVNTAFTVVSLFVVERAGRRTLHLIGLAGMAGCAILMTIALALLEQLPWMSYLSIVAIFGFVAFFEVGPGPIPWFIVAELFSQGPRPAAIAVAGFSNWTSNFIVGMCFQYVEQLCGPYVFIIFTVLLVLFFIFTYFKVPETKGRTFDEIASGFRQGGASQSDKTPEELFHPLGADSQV

Regarding `O=C(C=Cc1ccc(Cl)c(Cl)c1)NCCCCCN1CCCC(CCCNC(=O)/C=C/c2ccccc2)C1` (centres undefined), the inhibition in assay [1] was found to be 3.2%; in assay [2], 3.05%; in assay [3] it was 3.82%.

For the compound `CCCc1cc2c3c(N)nc(N)nc3ccc2n1CC`, the values for the inhibition in assay [1], in assay [2] and in assay [3] were 6.73%, 8.39% and 4.29%, respectively.

For `COc1ccc(N2CCN(CCCC/C=C/c3ccc(NC(=O)c4cc(Cl)cc(Cl)c4)cc3)CC2)c(OC)c1`, the inhibition stood at 2.58% in assay [1], 1.17% in assay [2] and 0.93% in assay [3].

Turning to `CNc1ccc(CNCc2cccc(-c3ccc(-c4nc5cccc(C)c5[nH]4)s3)c2)cc1`, the values for the inhibition in assay [1], in assay [2] and in assay [3] were 8.15%, 5% and 6.79%, respectively.

As to `CC(C)(C)c1ccc2nccc(Nc3cccc(O)c3)c2c1`, the values for the inhibition in assay [1], in assay [2] and in assay [3] were 2.99%, 2.35% and 2.33%, respectively.

`Cc1cccc2nc(-c3cccc(-c4ccc(C(=O)NCc5ccccc5S(C)(=O)=O)cc4)c3)[nH]c12`: the inhibition was determined as 4.92% in assay [1], 3.13% in assay [2] and 2.53% in assay [3].

On to `O=C(COc1ccccc1Cl)N1CCc2cc3nccc(N4CCN5CCC[C@H]5C4)c3cc21`, for which the inhibition in assay [1] was determined as 6.5%; in assay [2], 5.14%; in assay [3], 6.01%.

`CCCCCC(C)C(C)c1cc(O)c2c(c1)OC(C)(C)CC2(O)c1ccnn1C` (centres undefined): the inhibition in assay [1] stood at 3.29%; in assay [2], 3.23%; in assay [3] it was 3.24%.

Regarding `CN1CCN(c2ccnc3ccc(NC(=O)Nc4c(Cl)cccc4Cl)cc23)CC1`, the results for the inhibition in assay [1], in assay [2] and in assay [3] were -2.39%, -2.3% and -1.19%, respectively.

Take `CCN(CC)CCN(Cc1ccc(-c2ccc(C(F)(F)F)cc2)cc1)C(=O)Cn1c(CCc2ccc(F)c(F)c2)cc(=O)c2ccccc21`: the inhibition in assay [1] came to 7.8%; in assay [2], 7.35%; in assay [3] it was 8.28%.

For the compound `Cc1[nH]c(C)c(-c2ccc(-c3cccc(OC(F)(F)F)c3)nc2)c(=O)c1Cl`, the inhibition in assay [1] was -1.57%; in assay [2], 0.86%; in assay [3], -0.63%.

As to `FC(F)(F)c1cccc(N=C(S)NN=Cc2ccccn2)c1`, the inhibition was -0.57% in assay [1], 4.7% in assay [2] and 1.52% in assay [3].

With `O=C1Nc2cccc3c2C1(CCCN1CCC(c2c[nH]c4cc(C(F)(F)F)ccc24)CC1)CCC3` (centres undefined), the inhibition was -0.49% in assay [1], -2.03% in assay [2] and -0.71% in assay [3].

As for `COc1ccc(CC(=O)Nc2ccc(Nc3nc(C)cc(N4CCCC4)n3)cc2)cc1`, the inhibition was 46% in assay [1], 51.5% in assay [2] and 16.1% in assay [3].

On to `CN(C)C(=O)c1cc(CNCc2ccccc2)ccc1-c1cccc(CNCc2ccc(-c3ccccc3)cc2)c1`, for which the inhibition was determined as 0.97% in assay [1], 3.85% in assay [2] and 3.02% in assay [3].

With `CCCCCCN1CCN(Cc2cccc(NC(=O)c3cccc(OCC)c3)c2)CC1`, the inhibition in assay [1] came out at 13.6%; in assay [2] it was 13.5%; in assay [3], 13.1%.

With `CN1CCC(c2c[nH]c3ccc(NC(=O)Nc4ccc(-c5ccncc5)cc4Cl)cc23)CC1`, the inhibition stood at 1.45% in assay [1], 1.38% in assay [2] and 2.14% in assay [3].

On to `Fc1cc(Cl)ccc1Nc1ccnc2cc(I)ccc12`, for which the inhibition in assay [1] worked out at 2.92%; in assay [2] it was 5.41%; in assay [3] it was 3.25%.

As to `COc1ccc(NC(=O)c2ccc(C=Cc3ccc(C(F)(F)F)cc3)cc2)cc1N1CCN(C)CC1`, the inhibition is 0.43% in assay [1], 0.25% in assay [2] and -0.41% in assay [3].

Take `CCc1c(CCNCCCCCCNCCc2ccc(Br)cc2)ccc(OC)c1OC`: the values for the inhibition in assay [1], in assay [2] and in assay [3] were 36.3%, 10.9% and 103%, respectively.

As to `CCN(CC)CCOc1ccc(C(O)(C#CC(O)(c2ccc(OCCN(CC)CC)cc2)c2ccc([N+](=O)[O-])cc2)c2ccc([N+](=O)[O-])cc2)cc1` (centres undefined), the figures for the inhibition in assay [1], in assay [2] and in assay [3] were 61%, 32.7% and 4.31%, respectively.

With `CCN1CCC(NCc2ccc(-c3ccc(Cl)s3)cc2)CC1`, the inhibition in assay [1] is -1.87%; in assay [2], -1.38%; in assay [3], -1.7%.

Turning to `O=C(c1ccc(OCCn2ccnc2)cc1)N1CCC(c2ccc(Br)cc2)C1` (centres undefined), the inhibition in assay [1] came out at 0.09%; in assay [2] it was 3.01%; in assay [3], 0.49%.

In the case of `CCCCCCCCN1CCN(CCCCCCNc2c3ccccc3nc3ccccc23)CC1`, the inhibition was determined as 55.5% in assay [1], 28.6% in assay [2] and 61.1% in assay [3].

`CN1CCC(NCc2cccc(-c3nn(C)c4nc(NC5CCCC5)ncc34)c2)CC1`: the inhibition in assay [1] is 2.78%; in assay [2], 1.84%; in assay [3] it was 3.81%.

Regarding `COc1cc(NC(=O)c2sc(-c3ccc(Cl)cc3)cc2NC(=O)c2cccnc2)ccc1OCCN1CCCC1`, the values for the inhibition in assay [1], in assay [2] and in assay [3] were 4.28%, 4.76% and 6.19%, respectively.

For the compound `Cc1[nH]c(C)c(-c2ccc(OCc3ccc(OC(F)(F)F)cc3)nc2)c(=O)c1Br`, the results for the inhibition in assay [1], in assay [2] and in assay [3] were 8.89%, 13.8% and 3.44%, respectively.

As for `COc1ccc(NC(=O)[C@H](CC(C)C)Nc2ccnc(Nc3ccccc3)n2)cc1`, the inhibition in assay [1] is 0.79%; in assay [2], 2.71%; in assay [3], -0.96%.

As for `COc1ccc(S(=O)(=O)Nc2cc(Br)cc3c2OCCC3)cc1N1CCN(C(=O)C(Cl)(Cl)Cl)CC1`, the inhibition is -1.16% in assay [1], -1.14% in assay [2] and -0.3% in assay [3].

In the case of `CCC(=O)Nc1ccc(Nc2nc(C)cc(N3CCCC3)n2)cc1`, the results for the inhibition in assay [1], in assay [2] and in assay [3] were 3.46%, 12.4% and 2.39%, respectively.

For `Cc1cccc2nc(-c3cccc(-c4ccc(NC(=O)CC5NC(=O)c6ccccc65)cc4)c3)[nH]c12` (centres undefined), the inhibition in assay [1] worked out at 8.73%; in assay [2], 9.29%; in assay [3] it was 7.01%.

With `O=C(Nc1nccs1)c1sc2ccccc2c1O`, the inhibition is 3.63% in assay [1], 2.26% in assay [2] and 1.45% in assay [3].

For `Cc1cccc(NC(=O)NC2CCN(CCCCCNC(=O)/C=C/c3ccc(Cl)c(Cl)c3)CC2)c1`, the results for the inhibition in assay [1], in assay [2] and in assay [3] were 4.31%, 3.83% and 3.5%, respectively.
